Compound activity (PubChem BioAssay)
The list is not random: actives were taken first. Their share in the collection is about 4.7%.
eIF4H inh = human eIF4H binding inhibitors, primary screen, translation initiation inhibitor project, biochemical, uHTS, fluorescence polarization; inhibition, % at 35 µM; eIF4H fluorescence polarization binding assay; 290,000 tested, 0.94% active; Eukaryotic translation initiation factor 4H (Homo sapiens), Q15056;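 note: calls also rest on retests at 20 µM and on dose response follow-up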
SUMO HTRF inh = inhibitors of in vitro SUMOylation cascade, primary screen, biochemical, HTRF, uHTS | SUMO-conjugating enzyme UBC9 (Homo sapiens), P63279 | HTRF SUMOylation assay, SAE1/SAE2 + UBC9 | inhibition, % at 35 µM | 290,000 tested, 0.36% active; in the data active = inhibition above about 50%, passing the limit was not always enough
PABP1 MLLE inh = inhibitors of PABP1 MLLE–PAM2 peptide binding, primary screen, biochemical, fluorescence polarization, FITC-PAM2, GST-MLLE; Polyadenylate-binding protein 1 (Homo sapiens), P11940; inhibition, % at 20 µM; 360,000 tested, 0.36% active; in the data active = inhibition above about 35%, passing the limit was not always enough
Target sequence (P11940 whole entry, looked up): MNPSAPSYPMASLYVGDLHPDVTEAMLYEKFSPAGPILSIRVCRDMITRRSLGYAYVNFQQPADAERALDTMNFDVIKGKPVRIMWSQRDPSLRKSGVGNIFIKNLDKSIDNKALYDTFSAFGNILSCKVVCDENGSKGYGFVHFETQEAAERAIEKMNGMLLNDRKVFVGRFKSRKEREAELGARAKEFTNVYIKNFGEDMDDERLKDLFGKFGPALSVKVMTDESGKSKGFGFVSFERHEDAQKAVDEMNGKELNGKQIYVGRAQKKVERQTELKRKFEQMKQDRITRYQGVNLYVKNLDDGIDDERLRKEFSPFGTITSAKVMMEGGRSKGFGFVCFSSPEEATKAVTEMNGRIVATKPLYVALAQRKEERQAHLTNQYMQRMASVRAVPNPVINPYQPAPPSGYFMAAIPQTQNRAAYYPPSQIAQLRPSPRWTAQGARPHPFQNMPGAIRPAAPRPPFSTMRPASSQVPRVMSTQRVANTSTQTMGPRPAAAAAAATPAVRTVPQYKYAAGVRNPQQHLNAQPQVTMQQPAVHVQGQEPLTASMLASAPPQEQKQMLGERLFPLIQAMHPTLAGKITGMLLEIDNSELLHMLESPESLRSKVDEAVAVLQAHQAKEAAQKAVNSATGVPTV
Efflux pump inh = inhibitors of Candida efflux pumps in yeast, primary screen, S. cerevisiae, Nile Red, multiplex; 330,000 tested, 0.44% active; S. cerevisiae Candida pump triplex; inhibition, % at 10 µM;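 active = plate passing quality check with inhibition over a set limit, or well fluorescence over plate mean plus 4 SD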;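 note: Nile Red retained in pooled yeast measured as flow cytometry median fluorescence; higher means more Nile Red kept so more efflux inhibition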
ALR inh = inhibitors of human ALR sulfhydryl oxidase, primary screen, biochemical, H2O2 detection, HRP-luminol luminescence, single point; purified ALR, DTT oxidation; inhibition, % (test concentration not listed); 290,000 tested, 3.8% active; AID 485317, 2010; FAD-linked sulfhydryl oxidase ALR (Homo sapiens), P55789;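 active = mean replicate inhibition above about 79%, with every replicate also reaching it, limit read from the data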
PABP FP inh = PABP poly(A) RNA binding inhibitors, primary screen, biochemical, fluorescence polarization, uHTS | 290,000 tested, 1% active | inhibition, % at 35 µM;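 note: calls also rest on retests at 20 µM and on dose response follow-up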
Yeast cmpd fluor = compound fluorescence in yeast efflux pump counter-screen; shares compounds with Efflux pump inh; S. cerevisiae AD/pABC3, flow cytometry; fluorescence ratio to DMSO, % at 10 µM; 1,700 tested, 4% active; AID 588517;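 active = fluorescence ratio to DMSO above its plate's cutoff, the plate mean ratio plus 5 SD, cut at about 210% in these data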;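 note: unstained yeast with no Nile Red so the signal is compound autofluorescence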
CaMdr1 efflux inh = inhibitors of Candida albicans Mdr1 efflux, confirmation, flow cytometry, singleplex, Cherry Pick1 set. shares compounds with Efflux pump inh. inhibition, % at 10 µM. S. cerevisiae AD/CaMDR1, Nile Red efflux. 1,700 tested, 1% active; in the data active = inhibition above about 26%;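 note: higher means more Nile Red retained so more efflux inhibition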
Cdr2 pump inh = inhibitors of Candida albicans Cdr2 efflux pump, confirmation, S. cerevisiae AD/CaCDR2, flow cytometry, cherry pick 1, singleplex. shares compounds with Efflux pump inh. Nile Red retention. Nile Red retention ratio vs DMSO, % at 10 µM. 1,700 tested, 4% active; in the data active = Nile Red retention ratio vs DMSO above about 190%;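 note: higher ratio means more blocking of Cdr2 efflux of the dye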
CaCdr1 efflux inh = inhibitors of Candida albicans Cdr1 efflux pump, confirmation, S. cerevisiae AD/CaCDR1, flow cytometry, cherry pick 1, singleplex; Nile Red efflux; shares compounds with Efflux pump inh; 1,700 tested, 1% active; inhibition, % at 10 µM;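 active = inhibition above the screen-wide mean plus twice its standard deviation, cut at about 32% in these data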
Of the large screens only hits and unclear results are named; the others gave an inactive call (follow-up assays come after a bar, where shown). Unless noted, the rule behind the calls is not given here.

NC(=O)CC(NC(=O)c1ccccc1)c1ccc(NC2CCCCCCC2)c([N+](=O)[O-])c1 (stereo not given)	none
CC(C)CCC(O)(CCC(C)C)C(=O)NNc1ccccc1	none
Brc1ccc(C2=CSC3=NCCN23)cc1	none (no result: ALR inh)
CCCCNC(=O)c1ccc(Cn2c(=S)[nH]c3c([nH]c4ccc(OC)cc43)c2=O)cc1	SUMO HTRF inh 53.2, Efflux pump inh 8.2 | Yeast cmpd fluor inactive | CaMdr1 efflux inh inactive | Cdr2 pump inh inactive | CaCdr1 efflux inh inactive
COc1ccc(CC(=O)O/N=C(\N)c2ccc(OC)cc2)cc1	none | Yeast cmpd fluor inactive | CaMdr1 efflux inh inactive | Cdr2 pump inh inactive | CaCdr1 efflux inh inactive
Cc1cccc(N(CC(=O)N2CCCC2)S(C)(=O)=O)c1	none
N#CC(C#N)=C1C=C2C=C(N3CCCCCC3)CCC2CC1 (stereo not given)	eIF4H inh inconclusive (no result: Efflux pump inh, ALR inh) | Yeast cmpd fluor 258 | CaMdr1 efflux inh inactive | Cdr2 pump inh 271 | CaCdr1 efflux inh inactive
COc1ccc(NC(=O)CSc2nnc(-c3cccs3)n2N)cc1S(N)(=O)=O	none (no result: eIF4H inh, SUMO HTRF inh, PABP FP inh)
Cc1ccc(S(=O)(=O)CCSc2nccn2C)cc1	Efflux pump inh 3.3 | Yeast cmpd fluor inactive | CaMdr1 efflux inh inactive | Cdr2 pump inh inactive | CaCdr1 efflux inh inactive
CCCCCCOC(=O)C[N+](C)(C)CCOC1CC2CCC1(C)C2(C)C (stereo not given)	Efflux pump inh 2.6 (no result: ALR inh) | Yeast cmpd fluor inactive | CaMdr1 efflux inh inactive | Cdr2 pump inh active | CaCdr1 efflux inh inactive
N#Cc1ccc(CC(C(=O)O)N2Cc3ccccc3C2=O)cc1 (stereo not given)	none
COc1ccc(CC(=O)O/N=C(\N)c2ccccc2)cc1OC	none | Yeast cmpd fluor inactive | CaMdr1 efflux inh inactive | Cdr2 pump inh inactive | CaCdr1 efflux inh inactive
CCOC(=O)N1CCN(c2ccc(S(=O)(=O)N3CCC(C)CC3)cc2[N+](=O)[O-])CC1	none (no result: eIF4H inh, SUMO HTRF inh, ALR inh, PABP FP inh)
C[C@@]12C(=O)Nc3ccccc3C(=O)N1[C@H]1c3cc(Cl)ccc3OC[C@@H]1[C@@H]2c1ccccc1	none (no result: eIF4H inh, SUMO HTRF inh, PABP FP inh) | Yeast cmpd fluor inactive | CaMdr1 efflux inh inactive | Cdr2 pump inh inactive | CaCdr1 efflux inh inactive
COc1ccc2c(c1)n([O-])c1c([n+]2=O)CCC1	none (no result: PABP1 MLLE inh)
Cc1cc(C)cc(-n2ncc3c2CCCC3NC(=O)c2cc(C)oc2C)c1 (stereo not given)	none
O=C(Nc1ccc(CN2CCOCC2)cc1)c1ccc(Br)o1	Efflux pump inh 1.7 | Yeast cmpd fluor inactive | CaMdr1 efflux inh inactive | Cdr2 pump inh inactive | CaCdr1 efflux inh inactive
CCCCN1C(=O)C(=O)N(c2ccccc2)C1=S	Efflux pump inh 6.5 | Yeast cmpd fluor inactive | CaMdr1 efflux inh inactive | Cdr2 pump inh inactive | CaCdr1 efflux inh inactive
Cc1ccc(CNC(=O)CS(=O)Cc2nc(-c3ccccc3C)oc2C)cc1 (stereo not given)	none
O=C(CNC(=O)c1ccco1)OCc1ccccc1F	none (no result: eIF4H inh, SUMO HTRF inh, PABP FP inh)
CCOc1ccccc1C(=O)OC(C)C(=O)Nc1ccc(S(=O)(=O)N2CCCC2)cc1 (stereo not given)	none (no result: eIF4H inh, SUMO HTRF inh, PABP FP inh)
O=C(NCCCN1CCOCC1)C(=O)N/N=C/c1ccccc1O	Efflux pump inh 0.8 | Yeast cmpd fluor inactive | CaMdr1 efflux inh inactive | Cdr2 pump inh inactive | CaCdr1 efflux inh inactive
CCOc1ccc(NS(=O)(=O)c2ccc(-c3coc(C)n3)cc2)cc1	none
Fc1cnc(N2CCN(c3ccccc3)CC2)nc1N1CCN(c2ccccc2)CC1	none
Cc1[nH]c2c(Br)cccc2c1[C@H]1[C@@H](CC#N)C1(C)C	none
CC(=O)c1cccc(NC(=O)COC(=O)[C@@H](NC(=O)OCc2ccccc2)C(C)C)c1	none (no result: ALR inh)
COCCOC(=O)c1c(C)oc2ccc(NS(=O)(=O)c3ccc(F)cc3)cc12	Efflux pump inh 0.4 | Yeast cmpd fluor inactive | CaMdr1 efflux inh inactive | Cdr2 pump inh inactive | CaCdr1 efflux inh inactive
O=C(CCC1CCCCC1)NNC(=O)NC12CC3CC(CC(C3)C1)C2	Efflux pump inh 0.7 | Yeast cmpd fluor inactive | CaMdr1 efflux inh inactive | Cdr2 pump inh inactive | CaCdr1 efflux inh inactive
Cc1c(C(=O)N2CCN(c3ncccn3)CC2)oc2ccc(Cl)cc12	none (no result: eIF4H inh, SUMO HTRF inh, PABP FP inh)
CCN(CC)C(=O)CSc1nnc(-c2ccncc2)n1N	Efflux pump inh 5.9 | Yeast cmpd fluor inactive | CaMdr1 efflux inh inactive | Cdr2 pump inh inactive | CaCdr1 efflux inh inactive
O=C(Nc1ccccc1O)c1cc2cc(Br)ccc2oc1=O	Efflux pump inh 1.3 | Yeast cmpd fluor inactive | CaMdr1 efflux inh inactive | Cdr2 pump inh inactive | CaCdr1 efflux inh inactive
COc1ccc(-n2cnnc2SCCC#N)cc1	none
COc1ccc(N/C=C/C(=O)c2ccc(Cl)cc2)cc1	Efflux pump inh 15.2 | Yeast cmpd fluor inactive | CaMdr1 efflux inh inactive | Cdr2 pump inh inactive | CaCdr1 efflux inh inactive
N#C/C(=C\c1ccc(F)c(Br)c1)C(=O)NC1CC1	none
COc1ccc(C(CNC(=O)C(C)Sc2ccccc2)N2CCOCC2)cc1 (stereo not given)	none (no result: eIF4H inh, SUMO HTRF inh, Efflux pump inh, ALR inh, PABP FP inh)
Nc1nonc1-n1nnc(C(=O)N/N=C/c2ccc(O)cc2)c1COc1ccc(F)cc1	none | Yeast cmpd fluor inactive | CaMdr1 efflux inh inactive | Cdr2 pump inh inactive | CaCdr1 efflux inh inactive
Nc1nonc1-n1nnc(C(=O)N/N=C/c2ccccc2Cl)c1COc1ccc(F)cc1	none | Yeast cmpd fluor inactive | CaMdr1 efflux inh inactive | Cdr2 pump inh inactive | CaCdr1 efflux inh inactive
Cc1ccccc1-n1nc(C(=O)c2cccs2)cc(-c2nc3ccccc3[nH]2)c1=N	Efflux pump inh 0.3 (no result: ALR inh) | Yeast cmpd fluor inactive | CaMdr1 efflux inh inactive | Cdr2 pump inh inactive | CaCdr1 efflux inh inactive
